Among the data in PubChem BioAssay (NCI) are growth values, retold here.

Structures are written as SMILES. This is part of a sample that, as a whole, favours compounds with a hit. Of some 83,000 tested, about 20% had one in any assay.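 Growth was measured after 48 h exposure to one concentration of compound in 96-well plates. Values under 10 count as active.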 Unmarked numbers belong to inactive results. Activity calls are given as the source filed them.

Some test systems named below: NCI-H23 lung; NCI-H226 lung; NCI-H322M lung; HOP-62 NSCLC; NCI-H460 lung; HOP-92 NSCLC; NCI-H522 lung; A549/ATCC NSCLC; 786-0 renal; COLO 205 colon; DU-145 prostate; K-562 leukemia; MALME-3M melanoma; MDA-MB-231 breast; RXF 393 renal; SF-268 CNS; SF-295 CNS; SF-539 CNS; UACC-257 melanoma; M14 melanoma.
Common to all, as to test: NCI-60 one-dose screen, 48 h (100 = growth as untreated, 0 = no growth, -100 = all killed)
Common to all, as to details: 10 µM unless noted

For the molecule `CCCCCCNc1nc(NCCCCCC)c2[nH]c(NCCCCCC)nc2n1`, the growth is 48.2% in the experiment with NCI-H23 lung; 92.1% in the experiment on NCI-H226 lung; 1.94% (active) in the experiment with NCI-H322M lung; 75.7% in the experiment on HOP-62 NSCLC; 48.1% in the experiment with NCI-H460 lung; -12.9% (active) in the experiment on HOP-92 NSCLC. For the same molecule, the growth in the experiment on NCI-H522 lung is -42% (active); in the experiment on A549/ATCC NSCLC it was 7.63% (active); in the experiment on 786-0 renal it was 68.2%; with COLO 205 colon, -2.12% (active); in the experiment with DU-145 prostate, 84.6%; with K-562 leukemia, -19.2% (active). Besides, the growth in the experiment with MALME-3M melanoma is 60.8%; with MDA-MB-231 breast it was -2.45% (active); with RXF 393 renal it was 81%; in the experiment with SF-268 CNS it was 52.5%; with SF-295 CNS, 70.3%; in the experiment with SF-539 CNS, 82.6%. The growth in the experiment with UACC-257 melanoma was 104%; with M14 melanoma, 79.5%.
On to `C#CCOc1cccc(-c2ncc3cc(NC(=O)CCl)ccc3n2)c1`, for which the growth with NCI-H23 lung is -13.8% (active); in the experiment on NCI-H226 lung it was 2.41% (active); in the experiment on NCI-H322M lung, 69.4%; in the experiment on HOP-62 NSCLC it was -5.99% (active); with NCI-H460 lung, 27.8%; in the experiment on HOP-92 NSCLC it was 14.2%. Besides, the growth is -72.2% (active) with NCI-H522 lung; 73.4% in the experiment on A549/ATCC NSCLC; -81.4% (active) in the experiment on 786-0 renal; -77.7% (active) with COLO 205 colon; -73.1% (active) in the experiment on DU-145 prostate; 2.16% (active) in the experiment on K-562 leukemia. For the same molecule, the growth in the experiment on MALME-3M melanoma is -69% (active); in the experiment on MDA-MB-231 breast, -10.3% (active); with RXF 393 renal, -86.3% (active); in the experiment on SF-268 CNS it was -41.8% (active); in the experiment with SF-295 CNS it was 69.4%; in the experiment with SF-539 CNS, -25.9% (active). The growth in the experiment with UACC-257 melanoma is 62%; in the experiment with M14 melanoma it was -45.9% (active).
With `COc1cc(C(=O)/C=C/c2c(-c3cccs3)nc3ccccn23)cc(OC)c1OC`, the growth with NCI-H23 lung is 14.1%; with NCI-H226 lung it was 24.8%; in the experiment on NCI-H322M lung, -2.37% (active); in the experiment on HOP-62 NSCLC, 16.3%; with NCI-H460 lung, -48.1% (active); with HOP-92 NSCLC, -1.12% (active). The growth was 1.24% (active) with NCI-H522 lung; 13.7% in the experiment with A549/ATCC NSCLC; 0.465% (active) with 786-0 renal; 2.79% (active) in the experiment with COLO 205 colon; 3.29% (active) in the experiment on DU-145 prostate; 25.7% in the experiment with K-562 leukemia. Also, the growth is 33.9% with MALME-3M melanoma; 24.7% in the experiment on MDA-MB-231 breast; 2.35% (active) in the experiment on RXF 393 renal; 21% in the experiment with SF-268 CNS; -29.7% (active) in the experiment on SF-295 CNS; -27% (active) with SF-539 CNS. Also, the growth was 29.9% with UACC-257 melanoma and 11.7% with M14 melanoma.
As to `CCCn1c(=S)sc2c1nc(C)n1c(Nc3ccccc3)nnc21`, the growth is 26.6% in the experiment on NCI-H23 lung; 66.9% with NCI-H226 lung; 83.9% in the experiment on NCI-H322M lung; 75.5% in the experiment with HOP-62 NSCLC; 45.3% in the experiment with NCI-H460 lung; 48.9% in the experiment on HOP-92 NSCLC. Further, the growth in the experiment with NCI-H522 lung is 12.4%; with A549/ATCC NSCLC, 66.1%; in the experiment with 786-0 renal, 54.8%; in the experiment with COLO 205 colon it was 128%; in the experiment with DU-145 prostate, 109%; in the experiment with K-562 leukemia, 37.6%. For the same molecule, the growth was 65.4% in the experiment on MALME-3M melanoma; 84.5% in the experiment with MDA-MB-231 breast; 29.3% in the experiment on RXF 393 renal; 99.4% in the experiment with SF-268 CNS; 51.7% in the experiment on SF-295 CNS; 62.9% with SF-539 CNS. The figures for the growth in the experiment with UACC-257 melanoma and in the experiment on M14 melanoma were 75.3% and 89.1%, respectively.
For the molecule `CCOC(=O)c1cn2ncnc(Oc3ccc(NC(=O)NC4CC4)c(F)c3)c2c1C`, the growth in the experiment with NCI-H23 lung is 90.4%; in the experiment with NCI-H226 lung, 78.6%; in the experiment on NCI-H322M lung, 105%; in the experiment on HOP-62 NSCLC, 95.2%; with NCI-H460 lung it was 99.1%; in the experiment on HOP-92 NSCLC, 132%. Moreover, the growth was 90.2% in the experiment on NCI-H522 lung; 102% with A549/ATCC NSCLC; 106% in the experiment with 786-0 renal; 113% with COLO 205 colon; 110% in the experiment on DU-145 prostate; 88.6% in the experiment with K-562 leukemia. Moreover, the growth in the experiment on MALME-3M melanoma is 107%; with MDA-MB-231 breast it was 99.3%; in the experiment with RXF 393 renal, 97.2%; in the experiment with SF-268 CNS it was 95%; in the experiment on SF-295 CNS, 98.5%; in the experiment on SF-539 CNS, 85%. For the same molecule, the growth in the experiment with UACC-257 melanoma is 107%; with M14 melanoma, 109%.
Turning to `Cc1ncc(C(=O)Nc2ccc(CN3CCN(C)CC3)c(C(F)(F)F)c2)cc1C#Cc1cnc(N)c2cnccc12`, the growth with NCI-H23 lung is 9.05% (active); in the experiment on NCI-H226 lung, 12.1%; in the experiment on NCI-H322M lung it was 14.8%; in the experiment with HOP-62 NSCLC it was -21.8% (active); with NCI-H460 lung it was -53.9% (active); in the experiment with HOP-92 NSCLC, 34.2%. For the same molecule, the growth in the experiment on NCI-H522 lung is -0.528% (active); with A549/ATCC NSCLC, 13.3%; with 786-0 renal, 14%; in the experiment on COLO 205 colon, -27% (active); in the experiment on DU-145 prostate, 13.5%; with K-562 leukemia, 25.1%. Also, the growth is -26.1% (active) in the experiment on MALME-3M melanoma; -63.4% (active) with MDA-MB-231 breast; -34.3% (active) with RXF 393 renal; 14.6% in the experiment with SF-268 CNS; 23.6% in the experiment with SF-295 CNS; -76.2% (active) with SF-539 CNS. Further, the growth was -16.8% (active) with UACC-257 melanoma and -78.5% (active) with M14 melanoma.
For `COc1ccc(-c2ccc(=O)oc2C#Cc2cc(OC)c(OC)c(OC)c2)cc1O`, the growth was 44.2% with NCI-H23 lung; 51.7% in the experiment on NCI-H226 lung; 31.5% with NCI-H322M lung; -28.1% (active) in the experiment on HOP-62 NSCLC; -4.6% (active) with NCI-H460 lung; 51.4% in the experiment on HOP-92 NSCLC. The growth in the experiment on NCI-H522 lung is 4.45% (active); with A549/ATCC NSCLC, 28.7%; in the experiment on 786-0 renal, 11.8%; with COLO 205 colon, 47.2%; with DU-145 prostate, -4.48% (active); with K-562 leukemia it was 0.484% (active). In addition, the growth in the experiment with MALME-3M melanoma was 48%; in the experiment with MDA-MB-231 breast, 30.4%; in the experiment on RXF 393 renal, -13.2% (active); in the experiment on SF-268 CNS, 20.5%; with SF-295 CNS, -20.6% (active); in the experiment with SF-539 CNS it was -28.7% (active). Moreover, the growth was 35.7% in the experiment with UACC-257 melanoma and -44.5% (active) in the experiment on M14 melanoma.
